High-throughput results: PubChem BioAssay, several laboratories
sEH inh – soluble epoxide hydrolase (human) inhibition; AID 707; P34913; recombinant human sEH enzymatic activity assay; 91,000 tested, 0.34% active; inhibition, % at 2 µM; in the data active = inhibition above about 80%
Target sequence (P34913 whole entry, looked up): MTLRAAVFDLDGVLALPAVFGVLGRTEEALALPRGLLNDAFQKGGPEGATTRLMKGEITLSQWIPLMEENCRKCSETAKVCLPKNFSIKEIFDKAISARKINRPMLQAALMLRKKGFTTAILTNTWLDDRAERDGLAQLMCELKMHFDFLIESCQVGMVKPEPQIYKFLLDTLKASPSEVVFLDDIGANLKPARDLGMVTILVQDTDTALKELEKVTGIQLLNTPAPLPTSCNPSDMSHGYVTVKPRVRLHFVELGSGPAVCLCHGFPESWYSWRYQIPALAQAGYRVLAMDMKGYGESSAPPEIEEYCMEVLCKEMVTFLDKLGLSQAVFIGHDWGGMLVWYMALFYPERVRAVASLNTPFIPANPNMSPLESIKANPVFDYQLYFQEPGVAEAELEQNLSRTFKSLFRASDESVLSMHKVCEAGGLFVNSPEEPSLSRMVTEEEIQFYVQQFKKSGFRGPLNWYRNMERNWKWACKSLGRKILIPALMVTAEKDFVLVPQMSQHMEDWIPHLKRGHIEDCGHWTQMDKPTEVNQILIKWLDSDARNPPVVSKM
CYP2C19 inhib – blocks human cytochrome P450 2C19; AID 778; inhibition, % at 5 µM; CYP2C19 Supersomes, luciferin-H EGE luminescence, 30 min; 96,000 tested, 21% active; P33261;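 active = CYP2C19 inhibition above a set limit at 5 µM in the primary screen, cut at about 50% in these data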;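 also: plate controls were negative control wells for no effect and 2.5 mM tranylcypromine positive control for full effect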
CYP2C9 inhib – human CYP2C9 inhibition; P11712; CYP2C9 Supersomes, luciferin-H conversion, luminescence; inhibition, % at 5 µM; 96,000 tested, 20% active;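 active = blocking of liver enzyme CYP2C9 beyond about 50% at 5 µM, limit read from the data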
CYP2C19 activ – cytochrome P450 2C19 (human) activation; activation factor at 5 µM; 96,000 tested, under 10 active; AID 1025; recombinant CYP2C19, luciferin-H EGE luminescence; hits give high values; 0 = fully inhibited enzyme, 1 = untreated enzyme;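 active = activation factor of at least 2 at 5 µM in the primary screen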;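 also: 0 = wells with 2.5 mM tranylcypromine and 1 = vehicle-only wells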
sEH act – activators of human soluble epoxide hydrolase | 91,000 tested, 0.04% active | activation, % at 2 µM | purified human sEH enzymatic activity, activator screen | AID 717; in the data active = activation above about 37%
CYP2C9 activ – activators of human CYP2C9; P11712; recombinant CYP2C9, luciferin-H conversion, luminescence; hits give high values; factor 1 = untreated enzyme, 0 = blocked; activation factor at 5 µM; 96,000 tested, 1.4% active;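 active = activation factor of 2 or more for CYP2C9 at a 5 µM dose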;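 also: 0 = sulfaphenazole-blocked wells and 1 = vehicle-only wells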
* marks the source's active call; other numbers are inactive results; / = no result shown. In the library only some 27% were active in any assay of this set; here they are far more common.

SMILES | sEH inh | CYP2C19 inhib | CYP2C9 inhib | CYP2C19 activ | sEH act | CYP2C9 activ
O=C(O)C1CC(O)CN1C(=O)c1ccco1 (stereo not given) | 7 | -2 | -20 | 1 | -5 | 1.2
C=CCn1c(SCC(=O)c2ccc(Cl)s2)nc2ccccc2c1=O | -8 | 27 | 35 | 0.7 | 6 | 0.6
CCCOC(=O)c1ccc(OC(=O)c2ccco2)cc1 | 7 | 12 | -97 | 0.9 | -7 | 2*
CCOC(=O)N1CCN(C(=O)CN(c2ccc(OCc3ccccc3)cc2)S(C)(=O)=O)CC1 | -19 | -1 | 16 | 1 | 13 | 0.8
COc1ccc(CCN2C(=O)C(Oc3ccccc3C)C2c2ccc3c(c2)OCO3)cc1OC (stereo not given) | -5 | 66* | 60* | 0.3 | 6 | 0.4
Nc1cc(-c2ccccc2)nn1S(=O)(=O)c1ccc(Br)cc1 | 1 | 12 | 49 | 0.9 | -2 | 0.5
COCCNC(=O)c1onc(CSc2ccccc2F)c1C(=O)O | 10 | -3 | 7 | 1 | -8 | 0.9
COc1ccc(C(=O)Nc2ccccc2N2CCN(C(=O)C(C)C)CC2)cc1Cl | 7 | / | / | / | -2 | /
COC(=O)COc1ccc(S(=O)(=O)Nc2ccccc2SC)cc1 | -8 | / | / | / | 12 | /
C=CCn1c(COc2ccc(Cl)cc2)nnc1SCC(=O)N1CC(=O)Nc2ccccc21 | -6 | 31 | -156 | 0.7 | 5 | 2.6*
CCCOC(=O)CN1C(=O)c2ccc(C(=O)OCCC)cc2C1=O | -5 | 32 | 32 | 0.7 | 5 | 0.7
COc1cccc(C(=O)Nc2cccc(-c3nnc(-c4ccco4)o3)c2)c1 | 7 | 77* | 70* | 0.2 | -6 | 0.3
CCSC1=C(C#N)C(c2ccccc2C)CC(=O)N1 (stereo not given) | / | 22 | 8 | 0.8 | / | 0.9
Cc1ccccc1Cn1c(C(=O)OC(C)C)cc2c1ccn2C | -1 | 53* | 28 | 0.5 | 3 | 0.7
Cc1nn(Cc2ccccc2)c2c1C(c1ccco1)C(C#N)=C(N)O2 (stereo not given) | -1 | 4 | 3 | 1 | 2 | 1
CSc1nc2ccccc2n1CC(=O)Nc1c(C)cccc1C | 4 | / | / | / | 1 | /
O=C(Oc1ccc(Cl)c2ccccc12)N1CCCCC1 | -14 | 15 | 42 | 0.9 | 14 | 0.6
CCn1c(CCNC(=O)c2ccc(F)cc2)nc2ccccc21 | 8 | 95* | -230 | 0.1 | -9 | 3.3*
Cc1sc2ncn(CCn3cnc4sc(C)c(C)c4c3=O)c(=O)c2c1C | -11 | 86* | 74* | 0.1 | 11 | 0.3
CCC(=O)Nc1cccc(Br)c1 | -2 | -1 | -5 | 1 | 0 | 1.1
CCC(C)(C)NC(=O)CN(Cc1cccs1)C(=O)C(=O)Nc1ccc2c(c1)OCCO2 | 7 | 46 | 72* | 0.5 | -4 | 0.3
CC(C)NS(=O)(=O)c1ccc(CCC(=O)Nc2cc(Cl)ccc2Oc2ccccc2)cc1 | 12 | 45 | 67* | 0.6 | -11 | 0.3
O=C(c1cccc2ccccc12)N1CCN(CC2CC=CCC2)CC1 (stereo not given) | -8 | 9 | -158 | 0.9 | 7 | 2.6*
CN(C)c1ccc(C(=O)OCC(=O)Nc2ccc(S(N)(=O)=O)cc2)cc1 | -2 | 1 | 9 | 1 | 0 | 0.9
CCOC(=O)c1ccc(OCc2c(C)noc2C)cc1 | -6 | 75* | 79* | 0.3 | 8 | 0.2
Cc1ccc(S(=O)(=O)c2n[nH]n3c2nc(=O)c2ccccc23)cc1 | 15 | -5 | 94* | 1.1 | -14 | 0.1
O=C(OCc1nnc(-c2ccccc2)o1)c1ccc2c(c1)OCO2 | 0 | 65* | 81* | 0.3 | 0 | 0.2
Cc1cc(C)c2c(-n3cccc3)c(NC(=O)OC(C)C)sc2n1 | 0 | 13 | 37 | 0.9 | -3 | 0.6
CC(=Nc1ccc(C)c(C)c1)C1=C(O)CSC1=O | 8 | 65* | 50 | 0.3 | -8 | 0.5
CCCn1c(SCc2nc3sc(C)c(C)c3c(=O)[nH]2)nc2ccccc2c1=O | / | 37 | 66* | 0.6 | / | 0.3
